NS1 inh – influenza NS1 inhibition; Potency, µM (doses to about 46.1 µM), for inactives: at the top dose activity, positive = more growth; 270,000 compounds, 0.4% hits; calls by dose curve; also: potency is read from the fitted curve at half-maximal effect; actives are rising curves; nearly all actives have a fitted effect of over 50% in size
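A cell-based growth assay was used: compounds that relieve NS1-induced slow growth of budding yeast raise OD600. Assay medium was yeast nitrogen base with ammonium sulphate and -URA supplement, pH 6.0, with 2% galactose.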
Sm TGR inh – blocks Schistosoma mansoni thioredoxin glutathione reductase. 360,000 compounds, 3% hits. Q962Y6. Potency, µM (doses to about 114 µM), without a hit: at the top dose activity change, negative = inhibition, most hits filed as inhibitors. purified TGR, DTNB reduction, TNB absorbance 405 nm. AID 485364; also: potency is read from the fitted curve at half-maximal effect; % is scaled to controls: 0 for no effect and ±100 for the full control effect; nearly all actives have a fitted effect of over 60% in size
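TGR 20 nM + NADPH 100 uM (dispensed conc.), cpd preinc 15 min RT; start with NADPH (500 uM addition) then DTNB (15 mM addition). Kinetic TNB absorbance, 405 nm filter. Four-parameter Hill fit across titration.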
Cycloheximide cs – counter-screen hit for Shiga toxin inhibitors, cycloheximide; 300,000 compounds, 12% hits; cell reporter, cycloheximide protein synthesis inhibition counterscreen; max response, %; in the data active = max response mostly above about 13%, no sharp cut-off; inactive = mostly below about 14%; also: read at 38.3 µM for the half of the compounds with a filed dose; 0% is about no effect
Pf growth 96h – P. falciparum growth inhibition at 96 hours; P. falciparum luciferase reporter growth, 96 h; Potency, µM (titrated, usually from 28.7 µM), without a hit: at the top dose activity change, negative = inhibition, hits mostly inhibitors; 320,000 compounds, 6.9% hits; AID 504834; also: potency is read from the fitted curve at half-maximal effect; % is scaled to controls: 0 for no effect and ±100 for the full control effect
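Delayed-death screen, second-generation endpoint: infected erythrocytes, 2% hematocrit, 0.05% parasitemia final; 96 hours at 37 C, 5% CO2; luciferase detection reagent; luminescence decrease equals reduced growth.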
Shiga toxin inh – blocks Shiga toxin action in Vero cells; AID 2315; inhibition, % at 38.7 µM; 290,000 compounds, 9.2% hits; Vero cells, Shiga toxin protein synthesis inhibition reporter; in the data active = inhibition mostly above about 28%, no sharp cut-off; inactive = mostly below about 43%; also: 0% is about no effect
Pf growth 48h – inhibits P. falciparum growth in the first generation, 48 h; 310,000 compounds, 5.9% hits; P. falciparum luciferase growth in erythrocytes, 48 h; Potency, µM (series often up to 28.7 µM), for inactives: top-dose activity change, negative = inhibition, actives largely listed as inhibitors; AID 504832; also: potency is read from the fitted curve at half-maximal effect; % is scaled to controls: 0 for no effect and ±100 for the full control effect
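Compounds are pin-transferred into medium, infected erythrocytes (2% hematocrit, 0.1% parasitemia final) are added, and plates sit one parasite generation at 37 C in 5% CO2. Detection reagent is then added and luminescence measured.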
* marks the source's active call; other numbers are inactive results; i = inactive; ? = inconclusive; · = no result given; [ ] = another dose, or the depositor's remark. Sampled rows, rich in hits. Any-hit rate of the full collection: about 21%. Unless noted, calls follow the shape of the dose curve; as a rule, active = well fitted curve in the direction sought with a large enough effect; inconclusive = small, poorly fitted or top-dose-only effect, or another doubt; inactive = no such curve, though single readings can be large; an effect the other way counts as inactive or inconclusive.

SMILES	NS1 inh	Sm TGR inh	Cycloheximide cs	Pf growth 96h	Shiga toxin inh	Pf growth 48h
NNC(=O)CCC(=O)Nc1ccccc1	1%	15%	-1	0%	9	-4%
CCCCC(=O)Nc1ccc(C(=O)OC2CCCCC2)cc1	-68%	8%	32	·	52	10µM*
CCc1ccccc1Nc1nc2ccccc2n2cnnc12	·	13%	·	·	·	·
COc1ccc(-c2csc(NC(=O)Cc3ccccc3F)n2)cc1OC	5%	-7%	11	?	29	-12%
O=C(NC1=NCCS1)Nc1ccccc1	-2%	-18%	36*	88%	65*	337%
Cc1cc(NC(=O)c2cccs2)ncc1NC(=O)c1cccc(F)c1	-9%	·	42*	5.2µM*	66*	62%
O=C(Nc1ncn[nH]1)c1ccc(Cl)c(Cl)c1	·	-12%	·	3%	·	-4%
O=C(/C=C/c1ccccc1[N+](=O)[O-])N1CCc2ccccc2C1	-20%	3%	21*	?	22	42%
O=C(Nc1ccc2ccccc2c1)c1cccc([N+](=O)[O-])c1	0%	19%	20*	?	74*	39%
C=CCn1c(O)c(/C(C)=N/N2CCCCCC2)c(=O)[nH]c1=O	3%	9%	1	-17%	12	7%
CN1CCN(C(=O)C2=C[C@H](C(C)(C)C)C[C@H](OCCCCO)O2)CC1	5%	-23%	-2	0%	-6	0%
CCCC[n+]1ccn(C2=C([O-])c3ccccc3C(=O)/C2=N\S(=O)(=O)c2ccc(Cl)cc2)c1	-4%	-25%	5	3.7µM*	46	?
CC[C@H](C)[C@H](NC(=O)[C@H](Cc1ccc(O)cc1)NC(=O)[C@@H]1CCCN1C(=O)[C@H](CCCCN)NC(=O)[C@@H](N)CCCCN)C(=O)N[C@@H](CC(C)C)C(=O)O	·	·	-4	·	24	·
CCn1c(SCC(=O)N2CCCCC2)nnc1-c1ccc(S(=O)(=O)N2CCN(C)CC2)cc1	-6%	10%	-2	-1%	-6	11%
CCN(CC)CCC(=O)N1c2ccccc2Sc2ccc(Cl)cc21	·	-6%	·	1.7µM*	·	?
Cc1ccc2nc(C)/c(=N\O)c(C)nc2c1	-30%	-8%	23*	86%	86*	40%
CN1CCCNc2nc3ccccc3nc21	-43%	0%	35*	?	84*	82%
CC(C)C(c1nnnn1C(C)(C)C)N1CCOCC1 (stereo unspecified)	12%	2%	0	11%	5	9%
CCOC(=O)c1ccc(S(=O)(=O)Nc2ccc(N3CCOCC3)cc2)cc1	7%	-9%	-2	24%	-8	-4%
O=C(NCc1ccco1)C1CC(c2ccccc2C(F)(F)F)=NO1 (stereo unspecified)	-5%	20µM*	-1	32%	-4	36%
Cc1cc2cc(CNC(=O)c3ccc(S(=O)(=O)N4CCCCC4)cc3)ccc2n1C	1.3µM*	-24%	9	42%	17	·
COc1cccc(-n2c(=O)c3c(C)c(C)sc3n(CC(=O)NCCc3ccc(OC)c(OC)c3)c2=O)c1	·	-4%	·	·	·	·
CCOC(=O)/C(=N/Nc1ccc(Cl)cc1)S(=O)(=O)c1ccc(Cl)cc1	10%	-18%	3	·	-22	27%
O=[N+]([O-])c1ccccc1/C=C/C=N/Nc1ccc(S(=O)(=O)Nc2ccc(Cl)cc2)cc1[N+](=O)[O-]	·	2%	10	-7%	29	12µM*
O=C(CNC(=O)c1ccccc1)NC1(C(=O)NC2CCCCC2)CCCCC1	·	0%	14	-15%	26	-24%
SMILES	NS1 inh	Sm TGR inh	Cycloheximide cs	Pf growth 96h	Shiga toxin inh	Pf growth 48h
O=C(/C=C/c1ccc([N+](=O)[O-])cc1)c1ccco1	-23%	-27%	-3	?	-3	7%
COc1ccccc1-c1nc(SCC(=O)NCc2ccccc2)c2c(=O)n(C)c(=O)n(C)c2n1	·	-33%	·	·	·	·
Cc1cc(C)c(S(=O)(=O)n2ccc(-c3ccc(OCCN(C)c4ccccn4)cc3)n2)c(C)c1	26%	2%	0	7.4µM*	-3	1.9µM*
CC(C)N1CCC(N2CCN(C3CCCCCC3)CC2CCO)CC1 (stereo unspecified)	0%	-29%	-1	?	-4	-9%
C/C(=N/NC(=O)c1cccs1)c1cccs1	-25%	3%	43*	70%	76*	265%
CSc1ccc(C(=S)N2CCN(C)CC2)cc1	-6%	3%	9	46%	10	4%
Cc1ccc(CSc2nccc(-c3c(C)nc4ccccn34)n2)cc1	0%	-1%	1	?	-5	13µM*
C/C(=N\NC(=O)C1CC1)c1ccc(Cl)c(Cl)c1	-15%	3%	4	4.1µM*	-15	·
COc1ccccc1NC(=O)CCN1CCCCC1	·	4%	·	·	·	·
CCNC(=S)NNC(=O)CCc1nc2cc(Cl)ccc2n(Cc2ccccc2)c1=O	2%	-1%	-3	5.9µM*	-8	?
COc1ccc(CCNC(=O)c2c(Cl)ccc(Cl)c2OC)cc1OC	19%	-7%	-3	?	-4	-13%
Cn1cccc1C(=O)OCC(=O)Nc1ccc2c(c1)OCO2	4%	10%	33*	240%	64*	250%
O=C(O)C1CCN(C(=O)CCc2ccccc2)CC1	1%	-2%	-2	-7%	11	14%
CC(C)Oc1ccc(C(=O)Nc2nc3c(s2)CC(C(C)(C)C)CC3)cc1 (stereo unspecified)	·	-5%	·	·	·	·
NCCCC[C@H](N)c1nnc([C@H](CCC(=O)O)NC(=O)C2CCNCC2)o1	4%	-2%	9	25%	-10	53%
CC(=O)N(C)c1ccc(NS(=O)(=O)Cc2ccccc2)cc1	10%	-1%	27*	?	63*	56%
CC(=O)Nc1c(C)nn(-c2ccccc2)c1N1CCC(C(=O)Nc2ccccc2C(F)(F)F)CC1	·	7%	·	·	·	·
O=[N+]([O-])c1ccc2ncccc2c1CCc1c([N+](=O)[O-])ccc2ncccc12	-3%	·	·	·	·	·
CCCCCCCCc1nnc(N)s1	-5%	-1%	12*	53%	7	-12%
COc1ccc(C(=O)N(Cc2ccccc2)c2cccc(C)c2)cc1S(=O)(=O)N1CCOCC1	·	7%	·	5.2µM*	·	10µM*
Cc1ccc(-n2nnnc2SCC(=O)NCC2(N3CCCCC3)CCCCC2)c(C)c1	·	5%	·	7.4µM*	·	10µM*
